Compounds with a hit are over-represented: about 4.8% of the library has one in this group of screens.
Caspase-1 inhib = qHTS Assay for Allosteric/Competitive Inhibitors of Caspase-1; P29466; Caspase-1 enzyme, Ac-WEHD-AFC fluorogenic rate; Potency, µM (top dose mostly 57.5 µM), most hits filed as inhibitors; hit rate 0.03% among 75,000; AID 900, 2007
Casp7 inh = qHTS Assay for Allosteric/Competitive Inhibitors of Caspase-7; P55210; Potency, µM (highest dose often 57.5 µM), actives largely listed as inhibitors; hit rate 0.02% among 75,000; recombinant caspase-7, Ac-DEVD-AFC fluorescence rate; active = well fitted inhibition curve with a large enough effect in the main read-out, with a control signal flat, not every such curve was filed as active; inconclusive = small, poorly fitted or top-dose-only effect, or a change in a side signal
ALOX15 inhib = qHTS Assay for Inhibitors of 15-hLO (15-human lipoxygenase); Polyunsaturated fatty acid lipoxygenase ALOX15 (Homo sapiens), P16050; purified 15hLO-1, xylenol orange hydroperoxide absorbance; Potency, µM (doses to about 57.1 µM), hits mostly inhibitors; hit rate 1.4% among 74,000; AID 887, 2007; also: nearly all actives have a fitted effect of over 55% in size
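Hydroperoxide formed from arachidonic acid (50 uM) by purified human 15hLO-1 (40 nM) oxidizes ferrous iron, and the ferric-xylenol orange complex is read at 573 versus 405 nm. Compounds were preincubated 15 min; reaction ran 6 min at room temperature.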
TSHR agonist = qHTS Assay for Agonists of the Thyroid Stimulating Hormone Receptor | Thyrotropin receptor (Homo sapiens), P16473 | HEK293-CNG-TSHR cells (CNG channel as cAMP sensor), membrane potential dye, cAMP | Potency, µM (series often up to 57.1 µM), actives largely listed as activators | hit rate 0.48% among 73,000; active = well fitted activation curve with a large enough effect in the main read-out, with a control signal flat, not every such curve was filed as active; inconclusive = small, poorly fitted or top-dose-only effect, or a change in a side signal; inactive = no such curve, though single readings can be large or run the other way; reference of the percent scale not stated here;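 also: the control signal comes from parental cells without the receptor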
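HEK 293 cells stably expressing TSHR and a modified CNG channel, with CNG-only parental cells as counterscreen, were preloaded 60 min at room temperature with membrane potential dye containing 100 uM RO 20-1724. Compound exposure was 30 min, and depolarization was read as fluorescence at 590 nm.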
HEK293 cAMP ctrl = qHTS Assay for Agonists of the Thyroid Stimulating Hormone Receptor: Activators of Intracellular cAMP Concentrations in Parental HEK 293; AID 938, 2007; hit rate 2.5% among 73,000; parental HEK293 CNG cAMP sensor, membrane potential fluorescence; Potency, µM (titrated, usually from 57.1 µM), most hits filed as activators; also: nearly all actives have a fitted effect of over 55% in size
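Counterscreen for endogenous-receptor signalling: CNG-channel HEK 293 cells report cAMP rise by membrane depolarization. After 60 min dye equilibration with 100 uM RO 20-1724, compounds incubated 30 min before bottom-read fluorescence at 590 nm.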
ERK AVP inh = qHTS Assay for Inhibitors of the ERK Signaling Pathway using a Homogeneous Screening Assay. HEK293-V1b, vasopressin-stimulated pERK AlphaScreen. Potency, µM (series often up to 57.5 µM), hits mostly inhibitors. hit rate 0.99% among 72,000. AID 995, 2007; also: nearly all actives have a fitted effect of over 55% in size
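Overnight-seeded V1b-HEK293 cells in 1% FBS got compound, then vasopressin (25 nM final, 5 min, 37C), then lysis buffer. AlphaScreen detection of phospho-ERK; activity normalized to basal and full-stimulation controls.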
Each line names hits and unclear results; the compound was inactive in the other large screens. Unless noted, calls follow the shape of the dose curve; as a rule, active = well fitted curve in the direction sought with a large enough effect; inconclusive = small, poorly fitted or top-dose-only effect, or another doubt; inactive = no such curve, though single readings can be large; an effect the other way counts as inactive or inconclusive.

COc1ccc(-n2c(/C=C(\C)O)nc(=O)c3c(C)cc(C)nc32)cc1	TSHR agonist inconclusive, HEK293 cAMP ctrl 25.1µM
Cc1ccc(NC(=O)c2cc(-c3cccc(O)c3)on2)cc1C	ERK AVP inh 31.6µM
c1ccc(-n2cnc3cc(NCc4ccccn4)ccc32)cc1	none
Cc1ccc(C2CC(=O)NC(SCc3ccccc3)=C2C#N)o1 (stereo not given)	TSHR agonist inconclusive, HEK293 cAMP ctrl inconclusive (no result: ERK AVP inh)
Cn1nccc1C(=O)OCC(=O)Nc1nc(-c2ccccc2)cs1	ERK AVP inh 20µM (no result: TSHR agonist)
O=c1cnc2cnc(N3CCNCC3)nc2n1CCc1ccccc1	Caspase-1 inhib inconclusive, Casp7 inh inconclusive
CN1CC2=Cc3ccccc3OC23Oc2ccccc2C=C3C1	TSHR agonist inconclusive, HEK293 cAMP ctrl inconclusive, ERK AVP inh inconclusive
CC(C)Oc1ccccc1C1CC(=O)Nc2cc3c(cc21)OCCO3 (stereo not given)	ALOX15 inhib inconclusive, TSHR agonist inconclusive, HEK293 cAMP ctrl inconclusive, ERK AVP inh 15.8µM
CCc1nnc2n1N=C(c1ccc(-c3cc(Cl)ccc3Cl)o1)CS2	none
N#Cc1ccc(OCc2nnc(SCC(=O)N3CCCc4ccccc43)n2-c2ccccc2)cc1	ALOX15 inhib 2.51µM
COC(=O)[C@@]1(Cc2ccc(F)cc2)[C@H]2c3cc(C(=O)N(C)C)n(Cc4ccccc4)c3C[C@H]2CN1C(=O)c1ccccc1	TSHR agonist inconclusive, HEK293 cAMP ctrl 10µM (no result: ALOX15 inhib)
O=C(Nc1ccccc1N1CCN(C(=O)c2ccc(Cl)cc2)CC1)c1cc2ccccc2o1	TSHR agonist inconclusive, HEK293 cAMP ctrl inconclusive
Nc1nonc1-c1nc2ccccc2n1CC(=O)NC1CCCC1	TSHR agonist inconclusive, HEK293 cAMP ctrl 6.31µM
CC(C)CN(CC(C)C)C(=O)CS(=O)(=O)Cc1ccccc1	none
c1cncc(-c2cc(-n3ccnc3)ncn2)c1	ALOX15 inhib inconclusive (no result: TSHR agonist)
CCCOc1c(OC)cccc1C1CC(=O)Nc2cc3c(cc21)OCCO3 (stereo not given)	TSHR agonist inconclusive, HEK293 cAMP ctrl 15.8µM
CC(=O)OC1C[C@@]2(C)C(c3ccoc3)OC(=O)C3O[C@@]32[C@]2(C)C(OC(C)=O)CC3C(C)(C)C(OC(C)=O)CC(OC(C)=O)[C@@]3(C)C12 (stereo not given in full)	none (no result: TSHR agonist, HEK293 cAMP ctrl)
CCOc1cccc(C=Nc2cc(C)cc(C)c2O)c1O	Caspase-1 inhib inconclusive, ALOX15 inhib 10µM
Cc1nc2cnc(Oc3cccc(Cl)c3)nc2n(CCC#N)c1=O	TSHR agonist inconclusive, HEK293 cAMP ctrl inconclusive
CC(=O)N1CCN(c2ccc(NC(=O)c3ccc(C(C)(C)C)cc3)cc2)CC1	ERK AVP inh inconclusive
Cc1nc(N2CCOCC2)c2nc(-c3ccccc3)n(CCCN(C)C)c2n1	none
COc1ccc(C2C(C(=O)N3CC(C)CC(C)C3)c3ccccc3C(=O)N2C)cc1 (stereo not given)	TSHR agonist inconclusive, HEK293 cAMP ctrl 15.8µM
O=S(=O)(c1ccc2c(c1)OCCO2)N(Cc1ccc(F)cc1)Cc1nnc(-c2cccs2)o1	Casp7 inh inconclusive, TSHR agonist inconclusive, HEK293 cAMP ctrl 2µM
COc1ccc(Oc2ncc3ncc(=O)n(Cc4cccs4)c3n2)cc1	TSHR agonist inconclusive, HEK293 cAMP ctrl inconclusive
CC(C)c1ccc(Nc2nc(NCc3ccco3)nc(N3CCOCC3)n2)cc1	TSHR agonist inconclusive, HEK293 cAMP ctrl inconclusive
COCCN(C(=O)C(C)C)c1nnc(-c2cccc(C)c2)s1	none
N#CCSc1nnc(COc2cccc3ccccc23)n1-c1ccccc1	TSHR agonist inconclusive, HEK293 cAMP ctrl 12.6µM
COc1cccc(Cn2c(=O)c(CCc3ccccc3)nc3cnc(N4CCOCC4)nc32)c1	none
Cc1nc(SCC(=O)NCc2ccco2)nc(C)c1C	none
O=C(/C=C/c1ccc(O)c(O)c1)O[C@@H](C(=O)O)[C@@H](OC(=O)/C=C/c1ccc(O)c(O)c1)C(=O)O	ALOX15 inhib inconclusive
COc1cc(OC)c(C2=NOC(C(=O)O)C2)cc1Cl (stereo not given)	none
COC(=O)[C@@]1(Cc2ccc(OC)cc2)[C@@H]2C(=CC(=O)[C@H]2CC(=O)C(=O)N(C)C)CN1C(=O)c1ccccc1	none (no result: ALOX15 inhib)
N#CCCn1c(=O)c(CCc2ccccc2)nc2cnc(Oc3cccc(Cl)c3)nc21	TSHR agonist inconclusive, HEK293 cAMP ctrl 5µM
O=C(NCCCN1CCCCCC1)[C@@H](c1ccccc1)C1CCCCC1	TSHR agonist inconclusive, HEK293 cAMP ctrl 15.8µM
COCCn1c(C(=O)N(C)C)cc2c1C[C@H]1CN(C(=O)c3ccccc3)[C@@](Cc3ccc(F)cc3)(C(=O)OC)[C@@H]21	TSHR agonist inconclusive, HEK293 cAMP ctrl 16µM (no result: ALOX15 inhib)
O=C(O)CCSc1nc2ccccc2s1	none (no result: TSHR agonist)
COCCn1c(SCC(=O)N2CCCc3ccccc32)nc2ccccc2c1=O	TSHR agonist inconclusive, HEK293 cAMP ctrl 20µM
COc1cccc(Cn2c(=O)c(-c3cccc(C#N)c3)nc3cnc(N4CCN(C)CC4)nc32)c1	Casp7 inh inconclusive, TSHR agonist inconclusive (no result: Caspase-1 inhib)
COc1cc(S(=O)(=O)N2CCCCCC2)c(OC)cc1Br	TSHR agonist inconclusive, HEK293 cAMP ctrl 15.8µM
COC(=O)[C@@]1(Cc2ccc(F)cc2)[C@H]2c3cc(C(=O)N(C)C)n(Cc4ccc(OC)c(OC)c4)c3C[C@H]2CN1C(=O)c1ccccc1	TSHR agonist inconclusive, HEK293 cAMP ctrl 16µM (no result: ALOX15 inhib)
OC(CCN1CCCCC1)(c1ccccc1)C1CCCCC1 (stereo not given)	none (no result: TSHR agonist, HEK293 cAMP ctrl)
COc1ccc(NC(=O)N(Cc2cc3cc(OC)ccc3[nH]c2=O)CC2CCCO2)cc1 (stereo not given)	ALOX15 inhib 20µM
CCOC(=O)c1cnc(-n2nc(C)cc2C)nc1N1CC(C)OC(C)C1 (stereo not given)	none
O=c1c(-c2ccccc2)coc2cc(O)cc(O)c12	ALOX15 inhib 3.16µM (no result: TSHR agonist, HEK293 cAMP ctrl)
COCc1cc(C)nc2sc(C(=O)N3CCN(c4ccccc4)CC3)c(N)c12	ALOX15 inhib 6.31µM (no result: ERK AVP inh)
O=C(O)c1ccc(S(=O)(=O)Cc2ccccc2)cc1	TSHR agonist inconclusive, HEK293 cAMP ctrl 3.16µM
C=CCc1cccc(C2Nc3ccccc3C(=O)N2O)c1O (stereo not given)	ALOX15 inhib inconclusive
COCCn1c(=O)c(CCc2ccccc2)nc2cnc(Oc3ccccc3)nc21	TSHR agonist inconclusive, HEK293 cAMP ctrl 25µM
OC(CCCCN1CCCCC1)c1ccccc1 (stereo not given)	none
N#CCCn1c(=O)c(-c2ccc(Cl)cc2)nc2cnc(OCc3ccccc3)nc21	none
COc1ccc(-c2noc(-c3ccccc3C(=O)Nc3cccc(OC)c3)n2)cc1	TSHR agonist inconclusive, HEK293 cAMP ctrl 12.6µM

Screening data (PubChem)
